DTT redox prof = compounds producing H2O2 with reducing agent – biochemical, NIH compound library profiling, artefact control for MLSCN library redox annotation, primary screen; activation, % at 10 µM; DTT-dependent redox cycling H2O2, phenol red/HRP absorbance; 100% = 100 µM peroxide control, 0% = buffer; AID 878; 0.03% of 200,000 active;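 active means activation of at least 50% relative to the plate's high and low controls in the primary single-dose screen; inactive means activation below 50%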;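 further: compound incubated with DTT at 0.8 mM final as the reducing agent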
PERK inh = inhibitors of human PERK kinase; Q9NZJ5; CHO PERK-DD fusion, SEAP luminescence translation reporter; inhibition, % at 5.6 µM; 0.17% of 220,000 active; AID 1416;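 active means inhibition above the mean inhibition of all tested compounds plus 3 SD, set separately per screening campaign, cut at about 2.9% in these data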;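 further: PERK kinase domain activated by AP20187 dimerizer at 100 nM; 0% = DMSO with dimerizer and 100% = rapamycin at 8.4 µM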
Target sequence (Q9NZJ5 whole entry, looked up, the tested form may be a part): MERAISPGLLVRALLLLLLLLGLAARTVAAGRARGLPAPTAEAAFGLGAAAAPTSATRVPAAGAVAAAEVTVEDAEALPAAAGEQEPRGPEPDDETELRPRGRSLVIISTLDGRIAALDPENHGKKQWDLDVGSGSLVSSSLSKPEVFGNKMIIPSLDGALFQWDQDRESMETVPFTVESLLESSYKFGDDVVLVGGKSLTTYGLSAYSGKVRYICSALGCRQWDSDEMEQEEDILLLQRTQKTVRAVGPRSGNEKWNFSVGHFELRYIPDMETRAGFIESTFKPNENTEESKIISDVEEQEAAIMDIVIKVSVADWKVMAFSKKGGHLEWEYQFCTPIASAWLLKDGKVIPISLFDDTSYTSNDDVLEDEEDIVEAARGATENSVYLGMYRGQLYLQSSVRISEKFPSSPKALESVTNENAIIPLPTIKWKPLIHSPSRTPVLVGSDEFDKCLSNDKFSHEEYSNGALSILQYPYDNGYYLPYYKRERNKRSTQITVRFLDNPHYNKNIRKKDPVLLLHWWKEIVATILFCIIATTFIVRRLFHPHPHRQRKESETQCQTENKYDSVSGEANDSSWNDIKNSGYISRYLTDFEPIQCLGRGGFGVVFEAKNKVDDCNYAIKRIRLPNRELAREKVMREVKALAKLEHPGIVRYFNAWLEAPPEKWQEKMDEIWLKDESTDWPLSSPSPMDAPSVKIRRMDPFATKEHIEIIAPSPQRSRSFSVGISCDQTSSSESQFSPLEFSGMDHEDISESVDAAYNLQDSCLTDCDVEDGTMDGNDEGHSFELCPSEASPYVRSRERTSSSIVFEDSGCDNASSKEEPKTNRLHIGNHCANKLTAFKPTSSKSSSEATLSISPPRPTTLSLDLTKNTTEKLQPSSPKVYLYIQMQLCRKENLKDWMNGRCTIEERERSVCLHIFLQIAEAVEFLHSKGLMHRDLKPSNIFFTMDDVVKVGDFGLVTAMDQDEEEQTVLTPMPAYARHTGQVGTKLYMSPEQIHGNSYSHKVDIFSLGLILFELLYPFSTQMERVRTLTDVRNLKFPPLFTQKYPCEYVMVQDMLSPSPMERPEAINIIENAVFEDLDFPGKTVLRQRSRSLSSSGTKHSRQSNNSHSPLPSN
TNF necrop inh = blocks TNF-alpha induced death of Jurkat FADD-/- cells | Jurkat FADD-/- TNF necroptosis rescue, ATP luminescence, 24 h; 0 = TNF only, 100 = no-TNF cells | activation (protection from cell death), % at 10 µM | 0.068% of 220,000 active | AID 463075;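 active means activation, meaning protection from cell death, of at least 50% relative to plate controls; inactive means activation below 50%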;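 further: necroptosis triggered by 40 ng/mL TNF-alpha added together with compound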
WT yeast gro inh = growth inhibition of WT yeast, mitochondrial fusion screen. mitochondrial fusion phenotypic screen, WT strain. AID 1362. 2.1% of 190,000 active. inhibition, % at 10 µM; in the data active means inhibition above about 58%; tested in S. cerevisiae
L929 necroptosis = blocks zVAD induced death of L929 cells; L929 zVAD necroptosis rescue, ATP luminescence, 24 h; with zVAD 60 µM; viability rescue, % at 10 µM; 0.38% of 220,000 active; AID 1377;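 active means activation, scaled between plate controls, above about 75%, limit read from the data; inactive means activation under that limit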;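 further: 0% = zVAD with DMSO and 100% = DMSO alone without zVAD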
PKD1 inh = PKD1 (human) kinase inhibition | Q15139 | PKD1 kinase fluorescence polarization assay | inhibition, % (test concentration not listed) | 0.056% of 200,000 active | AID 797; in the data active means inhibition above about 50%
Starred values were filed as active, the others as inactive; / = no result shown. An excerpt weighted towards active compounds, which were near 2.4% of everything screened.

SMILES	DTT redox prof	PERK inh	TNF necrop inh	WT yeast gro inh	L929 necroptosis	PKD1 inh
CCc1cc2c(=O)c(-c3ccc4c(c3)OCCO4)c(C)oc2cc1OS(C)(=O)=O	0.7	0.1	2.3	7.6	1.0	-1.4
CC1(C)CC(O)C(C(O)c2cccc([N+](=O)[O-])c2)C(C)(C)N1 (stereo not drawn)	-0.1	0.3	3.1	-3.8	2.1	-0.2
COc1cc(/C=N/NC(N)=O)ccc1OCC(=O)Nc1cc(C)c(C)cc1Br	-1.5	-0.1	0.2	-9.7	3.9	-3.4
CCOc1cc(C(N)=O)cc(OCC)c1OCC	2.9	1.0	-0.6	-6.8	0.1	-3.5
CCCc1nc2cc(CC(=O)OC)ccc2o1	-11.7	3.1*	6.0	-57.0	-0.6	-8.1
CCN(CC)S(=O)(=O)c1cc(Cl)ccc1OC	-0.7	1.8	-0.8	1.3	0.8	-7.3
COc1ccccc1/C=C/C=N\N1CCN(Cc2ccccc2Cl)CC1	0.2	0.9	1.6	63.1*	1.0	-7.4
O=C(CC1SC(=O)NC1=O)Oc1ccc(/C=N/NC(=O)c2ccccc2O)cc1 (stereo not drawn)	/	0.8	-0.5	/	-0.8	/
C/C(CC(=O)Nc1ccc(Cl)cc1Cl)=N\NC(=O)c1ccncc1	/	3.1*	1.6	/	0.9	/
CCC(=O)N(C1=C(NC)C(=O)c2ccccc2C1=O)C(C)C	-2.1	-0.4	-10.0	-3.7	0.6	-0.3
CC1(C)C(=O)OC(c2cccn2-c2cccc([N+](=O)[O-])c2)C2(CCCCC2)C1=O (stereo not drawn)	0.5	1.1	1.3	77.8*	-0.2	5.0
CC(=O)N1c2ccccc2C(C)(c2ccccc2)CC1(C)C (stereo not drawn)	-3.3	-0.7	0.9	31.6	-0.3	-4.5
COCC(=O)Nc1ccc([N+](=O)[O-])cc1OC	-0.6	0.3	-0.3	8.5	-0.4	-3.9
O=C(COC(=O)c1ccccc1C(=O)c1ccc(Cl)c([N+](=O)[O-])c1)NC1CCCCCC1	0.2	2.5	-18.6	77.7*	0.1	5.9
O=C(OC(c1ccc(NS(=O)(=O)c2ccccc2)cc1)(C(F)(F)F)C(F)(F)F)c1ccccc1	-0.7	-0.3	-0.1	87.3*	1.5	-8.0
CC1CC(C)(C)N2C(=O)C3(Nc4ccccc4S3)c3cccc1c32 (stereo not drawn)	-0.1	-1.1	-0.5	66.8*	1.3	-1.8
O=c1[nH]c2ccc(Cl)cc2c(-c2ccccc2)c1N1CCOCC1	-2.4	1.0	0.1	11.2	1.5	-6.9
COC(=O)Cn1nc(-c2ccc(C)cc2)c2ccccc2c1=O	0.0	-0.1	-0.6	64.1*	0.6	-2.7
S=C(Nc1cccc(Cl)c1)N(CCCN1CCCC1)Cc1cccn1Cc1ccc(Cl)cc1	0.5	0.1	1.0	80.8*	-1.7	2.0
COCCN1C(=O)CS/C1=C(/C#N)C(=O)NCc1ccco1	-1.2	-0.2	-0.5	-8.7	4.3	4.9
Cc1cc(C)c(NC(=S)NCCCSC2CCCCC2)c(C)c1	-0.9	-0.7	-8.1	74.9*	-1.7	-11.2
Cc1cc(N/N=C/c2cccc(Cl)c2)nc(NCc2ccccc2)n1	2.1	-0.7	2.3	82.1*	4.8	10.3
CC(=O)Nc1sc2c(c1-c1nc3ccccc3s1)CCN(C(C)C)C2	-0.1	0.4	-10.3	58.4*	40.2	1.6
Cc1nnc2sc(SCC(=O)Nc3cccc(Cl)c3)nn2c1=O	0.4	1.1	3.0	-6.9	-0.8	-2.7
CC(C)CNC(=O)Cn1c(=O)c2c(ncn2CC(C)C)n(Cc2ccccc2)c1=O	-1.2	-0.3	0.8	-4.1	0.8	0.4
SMILES	DTT redox prof	PERK inh	TNF necrop inh	WT yeast gro inh	L929 necroptosis	PKD1 inh
COc1ccc(CCNC(=S)Nc2cccc3ccccc23)cc1	0.0	-1.3	-11.6	68.0*	-0.9	-5.1
CCc1nnc(NC(=O)C2Cc3ccccc3CN2S(=O)(=O)c2ccc(C)cc2)s1 (stereo not drawn)	2.6	-0.7	0.0	78.7*	0.4	0.7
NC(=O)NCCC1=CCCCC1	0.0	0.3	-1.4	59.4*	0.0	-4.6
CCc1ccccc1NC(=O)C1C(c2ccccc2)C1(Cl)Cl (stereo not drawn)	-5.2	0.9	-5.4	80.7*	0.0	-7.6
Cc1cccc(-n2ncc3c(NCc4ccccc4)ncnc32)c1	-2.5	0.1	-5.2	9.5	2.3	-9.0
C/C(=N\Nc1ccc(Cl)c(Cl)c1)c1ccc(-n2ccnc2)cc1	/	0.6	-0.3	68.8*	0.0	-10.3
C/C(=N\NC1=N[C@H]2CS(=O)(=O)C[C@H]2S1)c1ccccc1	/	3.3*	0.9	/	-0.2	/
C=C(C)COc1ccc(-c2[nH]ncc2-c2ccccc2)c(O)c1	-3.6	0.6	0.5	70.5*	0.8	-1.3
Cc1ccc(S(=O)(=O)N2CCOCC2)cc1C(=O)OCC(=O)N1c2ccccc2NC(=O)C1(C)C	-0.2	-1.1	0.3	2.5	0.8	6.6
Cc1[nH]c(=O)c(C(=O)/C=C/c2ccccc2F)c2c1CCCC2	-3.8	0.4	-20.7	-16.3	92.2*	0.4
CSC1=NC(C)(C)C=C(/C=C/c2ccc(Cl)cc2)N1	-1.0	0.0	-1.0	21.4	-1.8	-2.0
COc1cc2[nH]c(=S)nc(NCCc3ccc(C)cc3)c2cc1OC	0.7	-0.1	-2.4	13.5	-0.2	-9.0
CCOC(=O)c1c(NC(=O)CSc2nnc(N)s2)sc(C)c1-c1ccc(C)cc1	0.8	-0.7	-2.2	78.0*	0.5	7.8
Cc1ccc(C(=O)C(c2ccccc2)N2Cc3ccccc3C2=N)cc1 (stereo not drawn)	0.0	-0.6	3.1	69.6*	0.8	1.2
Cc1c(SCCO)c(=O)[nH]c2cc3c(cc12)OCO3	1.2	-0.5	-0.5	0.8	0.2	-2.0
CC(=O)Nc1ccc(C(=O)NCC(=O)OCc2c(F)cccc2Cl)cc1	-0.5	0.2	-0.1	6.8	-0.2	1.5
O=c1c2cn[nH]c2nc(SCc2c(F)cccc2F)n1-c1ccc(Cl)cc1	-0.7	1.2	-1.1	72.8*	-1.0	-8.8
C/C(CC(=O)Nc1ccc(C)c(Cl)c1)=N\NC(=O)c1ccncc1	-0.1	1.6	2.6	-10.9	1.6	-8.4
O=C1N=C(N2CCCC2)S/C1=C\C=C\c1ccccc1	/	-1.3	-3.0	/	0.3	/
COc1ccc(CCNC(=S)Nc2cc(C)cc(C)c2)cc1	-0.1	-1.8	-11.5	59.0*	0.0	-1.0

Screens from PubChem BioAssay.
